The sample as a whole holds a higher share of hits than the screen did.
IDE exosite inh: insulin-degrading enzyme (human) exo-site inhibition | P14735 | purified IDE, FL-6b probe fluorescence polarization; hits give low values | z-score at 20 µM | 17,000 tested, 6.3% active | AID 1259349;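 active = z-score of -3 or lower, meaning strong loss of probe binding signal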;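 note: His-tagged human IDE residues 42-1019 made in E. coli with 30 nM FL-6b probe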
Target sequence (P14735 42-1019 limits assumed): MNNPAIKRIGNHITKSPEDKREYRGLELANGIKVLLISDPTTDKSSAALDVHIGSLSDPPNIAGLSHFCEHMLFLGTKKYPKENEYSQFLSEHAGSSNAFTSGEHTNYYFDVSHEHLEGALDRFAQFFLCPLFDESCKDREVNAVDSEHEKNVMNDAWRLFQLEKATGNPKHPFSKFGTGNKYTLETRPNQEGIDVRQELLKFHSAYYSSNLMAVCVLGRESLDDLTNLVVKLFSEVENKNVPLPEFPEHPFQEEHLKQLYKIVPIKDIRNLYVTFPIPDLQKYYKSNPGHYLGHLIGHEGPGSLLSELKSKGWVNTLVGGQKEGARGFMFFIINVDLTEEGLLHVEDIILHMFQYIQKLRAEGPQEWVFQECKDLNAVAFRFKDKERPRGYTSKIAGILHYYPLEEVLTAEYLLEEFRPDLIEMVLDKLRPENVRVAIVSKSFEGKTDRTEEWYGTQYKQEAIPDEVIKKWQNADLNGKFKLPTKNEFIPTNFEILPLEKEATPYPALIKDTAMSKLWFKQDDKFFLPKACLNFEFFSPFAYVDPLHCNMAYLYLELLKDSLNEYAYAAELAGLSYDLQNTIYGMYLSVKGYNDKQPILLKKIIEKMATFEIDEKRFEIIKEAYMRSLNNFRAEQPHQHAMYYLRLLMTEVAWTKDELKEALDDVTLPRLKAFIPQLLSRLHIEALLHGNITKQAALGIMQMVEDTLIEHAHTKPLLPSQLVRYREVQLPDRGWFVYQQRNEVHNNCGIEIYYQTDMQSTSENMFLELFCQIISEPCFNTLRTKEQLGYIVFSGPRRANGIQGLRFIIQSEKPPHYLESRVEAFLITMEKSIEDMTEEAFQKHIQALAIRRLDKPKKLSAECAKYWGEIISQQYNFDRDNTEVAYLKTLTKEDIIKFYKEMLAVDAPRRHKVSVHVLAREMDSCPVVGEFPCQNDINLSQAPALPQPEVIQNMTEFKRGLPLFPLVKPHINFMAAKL
Large screens that a line does not name were inactive; ! = not active in a repeat.

CC(C)NC(=O)Nc1cccc2c1O[C@@H](CN(C)C(=O)Nc1ccccc1)[C@@H](C)CN([C@H](C)CO)C2=O	none
COc1ccccc1C#Cc1ccc([C@H]2[C@H]3CN(CCC(F)(F)F)CCCCN3[C@H]2CO)cc1	IDE exosite inh -7.19
COC(=O)c1ccc(CN2CC(=O)N3[C@H](CO)[C@@H](c4ccc(-c5ccc(OC)cc5)cc4)[C@H]3C2)cc1	none
CC(C)CC#Cc1ccc([C@@H]2[C@H]3CN(C(=O)CN4CCOCC4)CC(=O)N3[C@H]2CO)cc1	none
Cc1cccc(-c2ccc([C@H]3[C@H](CO)N4CCCCN(C(=O)c5cccnc5)C[C@@H]34)cc2)c1	none
COC(=O)c1ccc(CN2CC(=O)N3[C@H](C2)[C@H](c2ccc(-c4ccccc4F)cc2)[C@@H]3CO)cc1	none
CCC(=O)N1CC(=O)N2[C@H](CO)[C@H](c3ccc(C#CCc4ccccc4)cc3)[C@H]2C1	IDE exosite inh -3.56
O=C(C1CCCCC1)N1CC(=O)N2[C@@H](CO)[C@@H](c3ccc(-c4ccccc4F)cc3)[C@@H]2C1	none
O=C(NC[C@H]1[C@H](c2ccccc2)[C@H](CO)N1CC1CCCC1)c1cccnc1	none
C/C=C/c1ccc([C@@H]2[C@H]3CN(C(=O)Nc4ccccc4F)CC(=O)N3[C@H]2CO)cc1	none
CC(C)NC(=O)Nc1ccc2c(c1)C(=O)N([C@H](C)CO)C[C@@H](C)[C@H](CN(C)C(=O)C1CCCCC1)OCCCC[C@H](C)O2	none
C/C=C/c1ccc([C@@H]2[C@H](CO)N3C(=O)CN(Cc4ccc(C)cc4)C[C@@H]23)cc1	none
COc1ccccc1-c1cn(CC[C@H]2CC[C@H](NC(=O)C3CCCCC3)[C@@H](CO)O2)nn1	none
CCCNC(=O)N1[C@H](CNC(=O)c2ccc(F)cc2)[C@@H](c2ccccc2)[C@@H]1CO	none
COc1ccc(NC(=O)N2CCCCN3[C@@H](CO)[C@@H](c4ccc(-c5ccccc5C)cc4)[C@@H]3C2)cc1	IDE exosite inh -4.49
C/C=C/c1ccc([C@H]2[C@@H](CO)N(C(=O)CC)[C@@H]2CNC(=O)CC)cc1	none
O=C(c1cccnc1)N1CC(=O)N2[C@H](CO)[C@@H](c3ccc(/C=C/c4ccccc4)cc3)[C@@H]2C1	IDE exosite inh -4.33
COc1ccc2c3c(n(C)c2c1)[C@@H](CO)N(Cc1cc(F)ccc1F)CC31CN(C(=O)C2CC2)C1	none
O=C(c1ccccc1)N1CC(=O)N2[C@H](CO)[C@@H](c3ccc(/C=C/c4ccccc4)cc3)[C@@H]2C1	none
O=C(c1ccncc1)N1CC(=O)N2[C@H](C1)[C@H](c1ccc(/C=C/c3ccccc3)cc1)[C@@H]2CO	none
CCC(=O)N1CC(=O)N2[C@@H](CO)[C@H](c3ccc(C#CCc4ccccc4)cc3)[C@@H]2C1	IDE exosite inh -3.78
OC[C@H]1[C@@H](c2ccc(-c3ccc(F)cc3)cc2)[C@H]2CN(Cc3cccnc3)CCCCN21	none
COc1ccc(NC(=O)N(C)C[C@H]2OCCCC[C@@H](C)Oc3ccc(NC(=O)c4ccncc4)cc3C(=O)N([C@@H](C)CO)C[C@@H]2C)cc1	none
O=C(CC1CC1)N1CC(=O)N2[C@@H](CO)[C@H](c3ccc(C#Cc4ccc(F)cc4)cc3)[C@@H]2C1	none
CCc1cnc(N2[C@@H](C#N)[C@@H](c3ccc(C#Cc4ccccc4F)cc3)[C@@H]2CO)s1	none
COc1ccc(-c2ccc([C@H]3[C@@H](CO)N4C(=O)CN(Cc5ccc(F)cc5)C[C@@H]34)cc2)cc1	none
CN(C)C(=O)c1ccc(-c2ccccc2[C@@H]2[C@@H](C#N)N(C(=O)C3CCC3)[C@@H]2CO)cc1	none
O=C(Cc1ccccn1)N1CC(=O)N2[C@H](CO)[C@H](c3ccc(-c4ccc(F)cc4)cc3)[C@@H]2C1	none
C/C=C/c1ccc([C@H]2[C@H](CO)N3C(=O)CN(C(=O)Cc4cccnc4)C[C@@H]23)cc1	none
COCC(=O)N1CCCCN2[C@@H](CO)[C@@H](c3ccc(-c4cccc(C)c4)cc3)[C@@H]2C1	IDE exosite inh -6.67
O=C(C[C@H]1CC[C@@H]2NC[C@H](O)COC[C@H]2O1)N1CCc2ccccc2C1	none
CCC(=O)N1[C@H](CN(C(C)C)S(C)(=O)=O)[C@@H](c2ccccc2)[C@@H]1CO	none
COc1ccc2c3c(n(C)c2c1)[C@@H](CO)N(C(C)=O)CC31CCN(Cc2ccccc2OC)CC1	none
CCC(=O)N1CC(=O)N2[C@H](C1)[C@@H](c1ccc(C#CCc3ccccc3)cc1)[C@@H]2CO	none
COc1ccc(C[C@H]2CCn3cc(nn3)COC[C@@H](C)NC2=O)cc1	none
COc1cccc(-c2ccc([C@H]3[C@H]4CN(C(=O)c5cccnc5)CC(=O)N4[C@H]3CO)cc2)c1	none
O=C(C1CCC1)N1CC(=O)N2[C@H](CO)[C@@H](c3ccc(-c4ccccc4F)cc3)[C@H]2C1	none
CC(C)N(C[C@H]1N[C@H](CO)[C@@H]1c1ccc(C2=CCCCC2)cc1)C(=O)CN(C)C	none
CCCC#Cc1ccc([C@H]2[C@@H](CO)N3CCCCN(Cc4ccncc4)C[C@H]23)cc1	none
COc1ccccc1-c1ccc([C@@H]2[C@H](CO)N3CCCCN(Cc4ccncc4)C[C@@H]23)cc1	IDE exosite inh -8.9
